# From PubChem
# Lmaj promast = Leishmania major promastigote growth inhibition, primary screen. inhibition, % at 10 µM. 200,000 compounds, 9% hits. AID 1063, 2008. Leishmania major promastigotes, resazurin fluorescence viability; in the data active means inhibition above about 50%;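 further: promastigotes grown with compound for 44 hours at 28 °C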
# bCat KO growth = primary screen for growth suppressors in beta-catenin knockout HCT116 cells (colon tumor, human). viability, % at 10 µM. HCT116 beta-catenin knockout viability, CellTiter-Glo, 60 h; hits give low values. 140,000 compounds, 1.5% hits;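 active means viability at or under a set limit, the compound median less 4 SD, cut at about 6% in these data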;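 further: 0% = Hyamine 1622 control at 20 µM and 100% = untreated cell control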
# p97 ATPase inh = inhibitors of human p97 ATPase, primary screen, biochemical | inhibition, % at 8 µM | 220,000 compounds, 0.42% hits | Transitional endoplasmic reticulum ATPase (Homo sapiens), P55072 | recombinant p97 ATPase, Kinase-Glo ATP luminescence, 3 h; in the data active means inhibition above about 15%;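 further: 0% = DMSO vehicle and 100% = wells lacking enzyme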
# Target sequence (P55072 whole entry, looked up): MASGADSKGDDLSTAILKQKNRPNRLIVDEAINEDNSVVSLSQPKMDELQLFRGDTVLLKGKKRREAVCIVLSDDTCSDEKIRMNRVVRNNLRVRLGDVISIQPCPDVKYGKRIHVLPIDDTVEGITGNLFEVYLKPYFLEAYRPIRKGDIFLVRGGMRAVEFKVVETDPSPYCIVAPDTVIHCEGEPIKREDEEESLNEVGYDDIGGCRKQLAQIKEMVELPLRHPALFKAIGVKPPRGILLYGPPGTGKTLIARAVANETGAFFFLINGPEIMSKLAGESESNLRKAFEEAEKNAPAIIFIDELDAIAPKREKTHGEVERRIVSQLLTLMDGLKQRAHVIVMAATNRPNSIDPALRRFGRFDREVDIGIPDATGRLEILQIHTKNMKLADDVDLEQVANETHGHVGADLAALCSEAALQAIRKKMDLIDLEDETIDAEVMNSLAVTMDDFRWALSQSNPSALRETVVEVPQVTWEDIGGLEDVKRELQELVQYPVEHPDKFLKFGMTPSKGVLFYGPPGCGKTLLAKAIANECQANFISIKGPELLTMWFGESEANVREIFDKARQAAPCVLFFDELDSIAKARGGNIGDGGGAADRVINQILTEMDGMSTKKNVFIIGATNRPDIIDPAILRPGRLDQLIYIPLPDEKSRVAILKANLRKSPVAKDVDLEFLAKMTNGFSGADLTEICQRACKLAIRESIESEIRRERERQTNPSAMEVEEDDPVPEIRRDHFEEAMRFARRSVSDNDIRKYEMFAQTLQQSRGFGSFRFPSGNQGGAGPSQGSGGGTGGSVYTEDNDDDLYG
# HCT116 PTEN-null = growth suppression of PTEN-null HCT116, primary screen, cell-based, CellTiter-Glo; HCT116 PTEN-null viability, 60 h; hits give low values; viability, % at 10 µM; 140,000 compounds, 1.2% hits; AID 827, 2007;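 active means viability at or below a set limit, 4 SD under the median of all tested compounds, cut at about 3.7% in these data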;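 further: PTEN knockout HCT116 line with beta catenin targeted HCT116 as companion control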
# Insulin prom inh = inhibitors of insulin promoter-driven GFP, primary screen, imaging, TRM-6 cells (human fetal islet line), eGFP reporter, cell count | inhibition, % at 2 µM | reporter expression induced with tamoxifen | 130,000 compounds, 0.9% hits | AID 1273, 2008;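 active means inhibition above the mean plus 3 SD, with well images judged a real hit on visual review, cut at about 60% in these data, passing the limit was not always enough; inconclusive means inhibition over the cutoff but images rejected on review; inactive means inhibition not above the cutoff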
# ROMK mod = ROMK potassium channel modulators, primary screen, cell-based, thallium flux, MLSMR library | ATP-sensitive inward rectifier potassium channel 1 (Homo sapiens), P48048 | Tet-inducible ROMK, thallium flux fluorescence; actives lie on both sides | B-score at 10 µM | 130,000 compounds, 2% hits;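 active means signal ratio slope over the read window, or its plate-corrected B-score, at least 3 SD from the plate mean, either direction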;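 further: B-score of the F/F0 ratio slope over 7 to 12 s after thallium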
# Active calls of the source: *; ? = inconclusive; . = not tested or not shown. Shown are actives, neighbours in structure and some others; about 10% of the full set was active somewhere.
SMILES,Lmaj promast,bCat KO growth,p97 ATPase inh,HCT116 PTEN-null,Insulin prom inh,ROMK mod
COc1cccc(NC(=S)N(CCCN2CCCC2)Cc2cccn2Cc2ccc(Cl)cc2)c1,91*,.,-6,.,.,-0.17
COc1ccc(-c2nnc(Nc3ccc(OC)c(C(=O)N4CCCCC4)c3)c3ccccc23)cc1,53*,85,8,79,.,.
COc1cc(C)ccc1OCCOCCOc1ccccc1Br,1,95,-3,87,.,-1
OCCC1CN(Cc2nc(-c3ccccc3)cs2)CCN1Cc1ccc(F)cc1 (stereo unspecified),79*,.,-2,.,.,0.057
Cc1ccc(NC(=O)c2ccccc2NS(=O)(=O)c2ccc(Cl)s2)cc1S(=O)(=O)N1CCOCC1,-4,20,1,22,8,-3.1*
COC(=O)c1ccccc1NC(=S)N1CCN(c2ccc(OC)cc2)CC1,1,.,1,.,.,0.057
COc1ccc(Cl)cc1C(=O)N(Cc1nc(-c2cccc(C)c2)no1)C(C)C,85*,53,-19,44,.,.
CCCCN(CC)CCCNC(=O)c1cc2cc3ccc(OC)cc3nc2o1,96*,51,0,39,-6,.
Cc1ccc(C(=O)N2CCN(Cc3ccc4c(c3)OCO4)CC2)o1,5,109,-1,85,-59,.
C=CCc1cc(C=O)cc(OCC)c1OCc1ccc(Cl)cc1,86*,82,6,75,-62,.
COc1ccc(/C=C(/NC(=O)c2cccc([N+](=O)[O-])c2)C(=O)O)cc1,-2,.,9,.,47,-0.72
CC(C)N(C)C1CCN(C(=O)Nc2ccc(Cl)c(Cl)c2)CC1,60*,100,6,78,0,.
COC(=O)/C=C/c1ccc(OC(=O)c2ccncc2)cc1,-8,81,2,104,-33,-1.3
CCOc1ccc(N2C(=O)C(c3ccccc3)=C(c3nc4ccccc4s3)C2NC(C)=O)cc1 (stereo unspecified),51*,62,-1,67,-453,.
COc1cccc(-c2csc(N3CCN(C(=S)Nc4cccc(Cl)c4)CC3)n2)c1,33,83,-4,68,.,.
Cc1cc(OCCn2ccnc2)ccc1C(C)C,97*,78,4,98,-8,0.3
O=[N+]([O-])c1nn(-c2ccc3c(c2)OCCO3)n(O)c1=NC1CCCC1,18,85,0,75,.,0.44
COc1cc2[nH]c3c(N4CCN(c5ccc(Cl)cc5)CC4)ncnc3c2cc1OC,19,59,1,68,.,0.93
Cc1c(Cl)c([N+](=O)[O-])nn1CCCC(=O)N1CCN(c2ccccc2)CC1,38,89,0,90,.,-0.58
CCOc1ncccc1C(=O)Nc1ccc2c(C)cc(=O)oc2c1,-3,86,2,97,.,.
OC(COCCOc1ccc(Br)cc1)CN1CCN(Cc2ccccc2)CC1 (stereo unspecified),85*,18,-10,19,-38,-0.84
CCn1c(NC(=O)c2ccc(F)cc2)c2ccccc2nc1=O,3,81,-1,84,.,.
CN(C)S(=O)(=O)c1cccc(NC(=O)c2n[nH]c(=O)c3ccccc23)c1,-1,.,2,.,.,0.039
Cc1noc(C)c1COc1cccc(C(=O)OC(C)C(=O)Nc2ccc3c(c2)OCO3)c1 (stereo unspecified),59*,21,5,24,7,2
Cc1ncc(CO)c(/C=N/NC(=S)Nc2ccc(Cl)c(Cl)c2)c1O,73*,.,7,.,.,-0.57
SMILES,Lmaj promast,bCat KO growth,p97 ATPase inh,HCT116 PTEN-null,Insulin prom inh,ROMK mod
Cc1cc(C)n(Cc2ccc(NC(=O)c3ccc(COc4ccccc4Br)cc3)cc2)n1,56*,19,-10,19,0,.
Cc1cccc(/C(N)=N/OC(=O)N2c3ccccc3Sc3ccccc32)c1,71*,34,4,39,20,.
O=C(Oc1ccc(Cl)c2cccnc12)N1CCOCC1,-6,88,3,83,-16,.
CCOc1ccc2ccccc2c1CNc1nnnn1CC,6,.,-5,.,.,-0.67
O=C(COC(=O)c1cc(Br)ccc1Cl)NC1CCCC1,-2,.,0,.,.,.
COc1ccc(S(=O)(=O)N(Cc2ccccc2)c2ccccc2C(=O)Nc2ccccc2C(=O)NCc2ccco2)cc1,66*,85,1,84,-32,1.2
CCCCN(CCCC)S(=O)(=O)c1ccc(NC(=O)Cc2cccs2)cc1,30,86,-1,90,39,0.25
O=C(Nc1ccsc1C(=O)N1CCCC1)c1ccccc1,-2,.,-2,.,91*,-0.74
CCOC(=O)C1(CCOc2ccccc2)CCN(Cc2cnc(C)[nH]2)CC1,6,.,1,.,.,-0.14
O=C(Nc1ccc(S(=O)(=O)N2CCCCCC2)cc1)c1ccco1,-3,90,2,92,-47,-0.41
COc1cccc(-n2c(C)nnc2SCC(=O)Nc2ccccc2N2CCOCC2)c1,0,103,-12,84,-15,-0.59
COc1ccc(CCN(C(=O)C(F)(F)F)C(C(=O)NC2CCCC2)c2cccs2)cc1 (stereo unspecified),62*,60,3,54,-65,.
CCOc1ccc(C(=O)OCC(=O)Nc2ccc(SC(F)F)cc2)cc1OCC,-7,89,0,98,-14,-0.017
COc1ccc2cc(/C=N/NC(=O)CN(c3ccccc3C)S(=O)(=O)c3ccccc3)c(Cl)nc2c1,37,58,7,40,-43,.
COC(=O)CC1C(=O)NCCN1C(=S)Nc1ccccc1 (stereo unspecified),-2,89,1,93,20,-0.11
CSc1ccccc1NC(=O)c1cnc2n(c1=O)CCS2,-4,89,-2,79,.,.
COCCCNC(=O)c1ccc(Cn2c(=O)c3ccccc3n(Cc3ccccc3C#N)c2=O)cc1,-3,55,0,52,-13,2.3
CC1=NN(c2ccc(C(=O)O)cc2)C(=O)/C1=C\c1ccc(OC(=O)c2cccs2)cc1,-2,.,12,.,.,1.4
Cc1cc(C)cc(N/C(N)=N/c2nc(C)cc(C)n2)c1,85*,29,2,27,-38,0.72
O=[N+]([O-])c1cccc(/C=N/NC2CCS(=O)(=O)C2)c1 (stereo unspecified),.,.,5,.,.,.
N=c1c2c(n(Cc3ccc(Cl)c(Cl)c3)c3c1CCC3)CCCC2,100*,11,5,9,.,.
c1ccc(CC2CCN(C(c3cccs3)c3nnnn3C3CCCC3)CC2)cc1 (stereo unspecified),64*,60,2,65,14,0.91
O=S(Cc1ccc(Cl)cc1)CC(O)(c1ccccc1)c1ccccc1 (stereo unspecified),9,12,1,16,.,-1.1
COc1ccc(NC(=O)N(C2CCCCC2)C(C)c2cccnc2)c(OC)c1 (stereo unspecified),82*,103,-2,91,.,.
CCOC(=O)Cn1nc(-c2ccc(Cl)cc2)cc1N,55*,76,2,84,-25,.
Cc1cc(-n2c(C)cc(C(=O)CCl)c2C)no1,101*,.,4,.,.,0.16
N=C1C(c2nc3ccccc3s2)=C(O)CN1c1ccccc1,7,.,3,.,-30,1.1
C=CCn1c(=NC(=O)C2CCCCC2)sc2cc(NC(C)=O)ccc21,80*,73,-4,58,.,.
CC(C)CNC(C(=O)Nc1ccc([N+](=O)[O-])cc1Br)c1ccccc1 (stereo unspecified),79*,82,-10,77,26,.
CC(O)CNc1nc2ccccc2n1-c1ncnc2sc3c(c12)CCC3 (stereo unspecified),74*,47,2,57,.,.
